In all, about 33,000 sequences were measured (“E-score (-0.5 to 0.5)”: median about -0.016, highest 2% from about 0.3 on). What follows is part of a selection rich in the highest values, with near analogues and random picks from the rest.
target: T1, Yer184c (UniProt P39961); experiment: PBM E-score (8-mer binding enrichment) (E-score (-0.5 to 0.5)); higher = stronger / more preferred TF binding; details: protein concentration: 100 nM; construct: GST-full length
T1 sequence: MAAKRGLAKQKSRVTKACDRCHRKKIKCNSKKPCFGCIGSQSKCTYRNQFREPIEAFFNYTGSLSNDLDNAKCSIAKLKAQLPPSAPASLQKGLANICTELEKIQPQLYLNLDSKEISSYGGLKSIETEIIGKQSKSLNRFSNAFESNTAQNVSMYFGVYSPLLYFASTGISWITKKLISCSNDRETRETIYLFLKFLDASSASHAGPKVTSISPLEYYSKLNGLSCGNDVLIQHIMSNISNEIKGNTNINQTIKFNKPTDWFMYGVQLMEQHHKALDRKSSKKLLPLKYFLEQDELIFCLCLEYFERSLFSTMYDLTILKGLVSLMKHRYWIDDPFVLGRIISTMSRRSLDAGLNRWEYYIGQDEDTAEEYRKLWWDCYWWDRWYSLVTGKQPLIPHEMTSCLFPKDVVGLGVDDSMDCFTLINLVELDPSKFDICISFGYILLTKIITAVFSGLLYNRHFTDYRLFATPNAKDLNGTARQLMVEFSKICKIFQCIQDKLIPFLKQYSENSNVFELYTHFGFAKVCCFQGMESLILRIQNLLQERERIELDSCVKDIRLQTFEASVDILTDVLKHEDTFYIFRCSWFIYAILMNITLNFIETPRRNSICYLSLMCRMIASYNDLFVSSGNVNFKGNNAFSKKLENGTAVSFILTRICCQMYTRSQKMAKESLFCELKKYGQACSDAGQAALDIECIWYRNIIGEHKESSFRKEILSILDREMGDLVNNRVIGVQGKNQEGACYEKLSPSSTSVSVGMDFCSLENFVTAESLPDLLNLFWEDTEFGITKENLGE
Procedure: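 Universal 'all 10-mer' protein binding microarrays (Agilent AMADID 015681) probed with GST-tagged S. cerevisiae TFs (full-length or DBD) made by in vitro transcription/translation (PURExpress), about 100-200 nM. Bound TF was detected with fluorescent anti-GST. Each ungapped 8-mer (which stands for itself and its reverse complement) is scored by the PBM enrichment score (E-score), a modified Wilcoxon-Mann-Whitney statistic from -0.5 to +0.5, computed with the Universal PBM Analysis Suite. Scale: above 0.35 generally sequence-specific binding.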

Sequence | PBM E-score
CAGGAACG | -0.0846
ATTGTTCC | 0.267
GCGGATTA | 0.0175
CTTCCGGC | 0.343
CAATATTA | 0.133
AACCAACG | -0.0237
CGATTCAA | -0.0538
AATGCCAT | 0.055
GACGGCCC | -0.168
AGTAGCAT | -0.0361
AAGCGCTC | 0.0112
TCAGGAAA | 0.112
TATTCCAA | 0.115
CAATTCCA | -0.0791
AGCTGCCC | 0.034
ATCGGAAT | 0.379
CCATAGAG | -0.11
GTTCGGCA | 0.368
GATCCAAA | 0.196
TAAATTTA | 0.311
CATGTGAA | -0.0476
TAAATTCA | -0.0563
GGGTCTAC | -0.06
CAGGCCGG | 0.108
CTTCGGTC | 0.309

Sequence | PBM E-score
AACCCGAA | 0.14
ATTATGGC | 0.0693
GCTCCAAA | -0.0747
ACGGAAGC | 0.274
CAGTTGAC | -0.0401
ACCGTAAA | 0.0422
CGGCGAAG | 0.205
CCTGCTGC | -0.143
AACCGAAT | 0.199
ACGGTAGA | -0.0773
CAGTAAAG | -0.177
ATGCCGGG | 0.244
GTTTTACA | -0.015
CAAGTAGC | -0.216
CTCGGCAC | 0.31
GTTAGAAA | 0.184
AGTAATAT | 0.338
CCCGGATA | 0.286
GGTCTTAA | -0.104
ACCGGCCG | 0.413
CGGCGACC | 0.237
ATATATAA | 0.339
GAATAGGA | 0.0511
GCGGGAAC | -0.00769
CGATAAAG | -0.00214

Sequence | PBM E-score
GCCGGGGA | 0.0977
GGTCGGCA | 0.112
CTCCGGAG | 0.416
ACATCTCC | 0.128
CCAACGTA | -0.105
ATTCCCCG | 0.117
CAGGAAAC | 0.117
CCGGAAGG | 0.28
GCGGAAAA | 0.216
AATACCGC | 0.0781
CCGCGGGC | 0.25
ATTTTATG | 0.217
ACCTTCAT | -0.00129
GCACCGGC | 0.234
AACGTAAG | -0.122
CTGCGGGA | -0.0974
ATAGAAAA | -0.0185
CGAGCTCG | 0.308
CTGAAATC | 0.0356
GGGCGATA | -0.222
TCGGTTAA | 0.333
CTTACTGC | -0.0955
ATAATTAA | 0.323
GGCCGGTA | 0.248
CTTTGCCA | 0.034

Sequence | PBM E-score
GCCGGCAC | 0.422
CTGGTGTA | -0.234
ATTTTCCA | 0.178
CCGAACTC | 0.246
AATCTTAG | 0.124
AATTCCGC | 0.208
ACCGAGAA | 0.282
ATACTCCC | 0.059
CGGCCGCA | 0.277
CCGAGCGA | 0.244
ATATATAT | 0.336
TAATATTA | 0.381
AATACTGT | 0.188
GCCGGACC | 0.214
ACCCCGCA | -0.0654
ACTCGGCG | 0.325
CGTAAGTC | -0.00193
ATCCGGGG | 0.262
AAGCCGGG | 0.246
CCTTGCCG | 0.124
ATGTATGC | 0.0572
ACCGAAAG | 0.181
GACTCAAC | 0.0381
ACTTTTTG | 0.154
CGATCCGA | 0.305

Sequence | PBM E-score
GCAGGGCA | -0.0295
GTACTATA | 0.176
GATCTGGA | -0.0474
GCTGTTTA | 0.141
AGCCGAAA | 0.364
CAAATGAG | -0.104
GTGCACAC | -0.194
CCGGTCCA | 0.0407
CCGTTCCG | 0.304
ATCCGAAA | 0.321
ATGAAGGC | -0.0969
CCTCCGGA | 0.337
AAACCCAC | 0.0014
TCGGACGA | 0.278
CTATATAG | -0.109
GTAAGGCA | -0.206
AGTTCCAC | -0.00257
TGGCGAAA | 0.0101
TCATTAAA | 0.343
CTGCCTCC | -0.339
GTAACGGA | 0.304
AAACTCGA | 0.0301
ATCCGAAC | 0.261
AGCTTAAT | 0.201
CCCCGGCA | 0.0621

Sequence | PBM E-score
CAGAGCAG | -0.00548
GGGAAACA | 0.22
CATCCGAG | 0.212
CCGAAAGG | 0.166
ATAACAAA | 0.357
ATCCGTAA | 0.149
ACCGCTCG | -0.135
CCGCGGAA | 0.416
ACCTCGGC | 0.238
CACCGGGA | 0.152
CAGCCTGA | -0.0443
AAGAAATG | 0.227
GTCCCACA | 0.00972
ATTTGCCA | -0.0738
ACCGAAAA | 0.349
TATATTAA | 0.274
GCTACTTA | -0.201
GCCCTTCA | -0.0881
CATTCCGG | 0.318
ACAGCCGG | 0.343
GTTTGCCA | -0.0315
CCGAAAAC | 0.243
ATAAAAAC | 0.305
AGGGAACA | 0.00359
CAGCGTTA | -0.141

Sequence | PBM E-score
TATTCCCA | 0.0619
ACGGCAGG | -0.117
CCAGCGGG | 0.134
ACCTTTTC | -0.076
GGCGCCGA | 0.337
GATCTGTA | -0.0435
ACCGGCAG | 0.0457
AACGGAAA | 0.408
AACATCGA | 0.0284
ACACTCCA | -0.127
AGTGTGCA | -0.0513
AGCCGAAC | 0.279
ATCCGGAA | 0.418
ACAGAACT | 0.116
CACTCGGG | 0.0303
AGGAACAC | 0.161
AGAGGGGA | -0.286
CATTTCGC | 0.0218
GCAGGACA | 0.11
ATCCGTAC | 0.195
TCCGCCGA | 0.316
AAGTTTGG | 0.113

From the supplement of paper PMC3334620
